ChEMBL document CHEMBL4296182, “CO-ADD screening of NIH NCI Diversity Set V”
For part of these data: Potency and affinity values are given separately.

Assays:
Staphylococcus aureus = experiment: Antibacterial activity against Staphylococcus aureus MRSA ATCC 43300 (CO-ADD:GP_020); MIC in CAMBH media using NBS plates, by Resazurin F(560/590); format: functional; settings: Concentration 20 uM, ASSAY_TEST Inhibition of Bacterial Growth, detection method Resazurin, Fluorescence (ex560/em590), MEDIA CAMHB, plate type 384well, CORNING #3640, time 18 hr
Acinetobacter baumannii = experiment: Antibacterial activity against Acinetobacter baumannii ATCC 19606 (CO-ADD:GN_034); MIC in CAMBH media using NBS plates, by Resazurin F(560/590); format: functional; settings: Concentration 20 uM, ASSAY_TEST Inhibition of Bacterial Growth, detection method Resazurin, Fluorescence (ex560/em590), MEDIA CAMHB, plate type 384well, CORNING #3640, time 18 hr
Escherichia coli = experiment: Antibacterial activity against Escherichia coli ATCC 25922 (CO-ADD:GN_001); MIC in CAMBH media using NBS plates, by Resazurin F(560/590); format: functional; settings: Concentration 20 uM, ASSAY_TEST Inhibition of Bacterial Growth, detection method Resazurin, Fluorescence (ex560/em590), MEDIA CAMHB, plate type 384well, CORNING #3640, time 18 hr
Klebsiella pneumoniae = settings: Concentration 20 uM; ASSAY_TEST Inhibition of Bacterial Growth; detection method Absorption (OD600); MEDIA CAMHB; plate type 384well; NBS; CORNING #3640; time 18 hr
Candida albicans = settings: 20 µM
Cryptococcus neoformans = settings: Concentration 20 uM; ASSAY_TEST Inhibition of Fungal Growth; detection method Resazurin; Absorption (OD600-OD570); plate type 384well; NBS; CORNING #3640

Compound	Inhibition (Staphylococcus aureus) [%]	Inhibition (Acinetobacter baumannii) [%]	Inhibition (Escherichia coli) [%]	Inhibition (Klebsiella pneumoniae) [%]	Inhibition (Candida albicans) [%]	Inhibition (Cryptococcus neoformans) [%]
O=C(O)c1ccccc1-c1ccccc1C(=O)Nc1ccc2c(c1)nc(O)c1ccccc12	7.3	-9.28	10.96	7.34	7.22	-6.01
CN1N=C/C(=C/NC(N)=O)C1=O	-2.54	-2.43	9.08	2.78	0.49	-3.93
CN1CCC(n2[nH]c(-c3ccccc3)c(Cc3ccccc3)c2=O)CC1 [BENZPIPERYLON]	11.83	-21.66	9.93	7.59	-2.02	-11.9
COc1cccc2nc3cc(C)c(C)cc3nc12	20.84	3.71	12.65	1.37	1.48	-8.3
O=C1C2CC3N1CCC31c3ccccc3-n3c1c2ccc3=O (configuration not stated)	27.56	-3.15	6.22	13.77	5.53	-4.11
O=c1cc(-c2ccccc2)[nH]c2cc(-c3ccco3)nn12	0.84	-12.67	11.9	14.24	-0.13	-17.18
CCC(CC)c1ncc[nH]1	-6.72	-6.57	9.75	17.39	-1.38	-3.12
CSc1cccc(NC(=O)Nc2ccccc2C(N)=O)c1	1.7	10.06	13.89	12.71	-0.32	-13.91
N#Cc1cc(-c2ccccc2)[nH]c1-c1nccc2ccccc12	-0.89	-11.99	7.81	10.89	17.5	-6.55
Cc1nc(NCc2ccccc2)c2cc[nH]c2n1 [ROLODINE]	-1.89	-12.81	4.8	9.06	2.35	-8.43
N#CCCCCN1CCCC1	4.35	-8.73	3.27	18.95	-1.32	-2.95
Nc1cc(N)nc(CS)n1	9.52	-5.46	6.53	20.9	-2.73	-6.05
CC(C)(C)n1nc(C2CC2)cc1NC(=O)Nc1ccc(Cl)cc1	0.51	11.57	-11.06	6.85	4.6	3.95
Cc1cc2cc3c(=O)[nH]c(=O)cc-3n(CC(O)C(O)C(O)CO)c2cc1C (configuration not stated)	10.31	8.52	-0.29	10.28	-1.58	-7.62
Cn1cnc([N+](=O)[O-])c1N=C(N)N	-12.1	-2.18	11.15	7.43	-4.73	1.78
CC1=CC2(C)NC(=O)C(C)C12 (configuration not stated)	9.76	-10.3	6.64	6.26	-0.72	-9.55
c1ccc(-c2nnc(-c3ccccn3)s2)nc1	3.28	-18.69	9.86	4.63	4.16	-18.42
CCOC(=O)c1nnsc1-c1ccc(-c2snnc2C(=O)OCC)cc1	4.36	3.04	-11.2	29.27	6.68	-3.34
O=C(Nc1ccsn1)c1ccc(Cl)cc1Cl	2.74	-9.67	7.73	13.89	3.31	7.18
c1ccc(-c2nnc(-c3ccccn3)[nH]2)nc1	12.66	11.56	-1.7	7.68	4.71	-5.04
COC(=O)C1=C(C(=O)OC)[C@@H]2CCC[C@H]1[C@H]1[C@@H]2N=NN1c1ccccc1	22.18	-12.99	6.51	9.18	2.48	8.73
CN(C)c1ccc2c(c1)Sc1cc(N(C)C)ccc1N2C(=O)c1ccccc1	-9.71	0.08	1.67	25.07	11	-3.81
